Measurements: the supplement of paper PMC12632987

T1: USP38, Q8NB14
T1 chain: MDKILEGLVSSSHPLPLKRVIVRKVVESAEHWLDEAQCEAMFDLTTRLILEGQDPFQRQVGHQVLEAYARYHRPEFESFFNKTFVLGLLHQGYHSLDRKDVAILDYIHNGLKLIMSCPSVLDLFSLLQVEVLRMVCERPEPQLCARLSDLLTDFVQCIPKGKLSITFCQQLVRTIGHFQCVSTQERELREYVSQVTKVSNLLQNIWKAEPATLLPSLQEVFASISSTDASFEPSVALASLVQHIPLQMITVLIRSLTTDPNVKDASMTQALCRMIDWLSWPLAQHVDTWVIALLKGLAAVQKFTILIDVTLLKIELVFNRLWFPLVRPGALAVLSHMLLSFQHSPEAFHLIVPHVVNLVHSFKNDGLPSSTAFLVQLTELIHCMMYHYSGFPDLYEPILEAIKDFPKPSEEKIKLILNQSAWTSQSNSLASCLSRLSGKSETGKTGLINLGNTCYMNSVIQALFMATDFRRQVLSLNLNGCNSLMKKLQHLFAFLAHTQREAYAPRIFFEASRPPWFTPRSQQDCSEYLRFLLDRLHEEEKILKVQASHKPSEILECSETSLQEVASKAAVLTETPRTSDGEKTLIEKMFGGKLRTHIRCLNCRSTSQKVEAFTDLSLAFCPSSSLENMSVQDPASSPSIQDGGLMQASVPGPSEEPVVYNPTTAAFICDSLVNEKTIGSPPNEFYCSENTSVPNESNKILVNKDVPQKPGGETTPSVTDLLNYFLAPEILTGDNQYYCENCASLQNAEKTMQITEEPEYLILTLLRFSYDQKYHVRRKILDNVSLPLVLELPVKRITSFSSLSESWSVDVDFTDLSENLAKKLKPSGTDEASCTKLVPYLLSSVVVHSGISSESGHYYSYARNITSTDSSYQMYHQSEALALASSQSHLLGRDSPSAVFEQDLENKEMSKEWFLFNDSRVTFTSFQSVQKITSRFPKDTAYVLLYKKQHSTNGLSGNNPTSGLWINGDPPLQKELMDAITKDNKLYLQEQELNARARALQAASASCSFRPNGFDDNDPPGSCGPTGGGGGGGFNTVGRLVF

B1: usp_38_diff_out_18_14_347 (protein)
chain: EEELAEQLKSNFESLTKEVEENTKRTKKIIEKLKDDKESAISLLETRIQALDGVITYAKEEKKEAEEKGFEELKAAAEKLIDAATKAKEELEKLLKELKK
B2: usp_38_diff_out_18_14_348 (protein)
chain: SEELYEQELSNLKSLTEEVKKNTERLKKIVEKLKDDPESALSLLETREQALKGVIKYAEEVAKEAKKEGREELLKAAEELIKAAKEALAEAKKLREELLA
B3: usp_38_diff_out_18_14_349 (protein)
chain: SEELREQTLSNLKSLKKEVEEVTERTERIVEKLRGDPEAARALLDTRIQALEGVIKYAEEVLKEAEEEGWEEVAKAAKELIEAAKEAKKRAEELRKELEE
B4: usp_38_diff_out_18_14_350 (protein)
chain: SEELEKQKLSNLKSLKEEVKKNTERLKKIVEKLKDDPESALSLLDTRIQALEGVIKYAEEVLKEAEEKGWEELAKAAKELIKEAEKAKKEAKELKKKLLE
B5: usp_38_diff_out_18_14_351 (protein)
chain: EEELREQLLSNLKSLTKEVKENTERTKKIVEKLKDDPESASSLLDTRIQALEGVIKYAEEVLREAKEKGWEELAEAAKELIKEAKKAKEELKKLKEALKA
B6: usp_38_diff_out_18_14_352 (protein)
chain: EEELREQLLSNLRSLTEEVRRNTERLKRIVEKLRDDPESALALLETRRQALEGVIRYAREVLREARERGWEELAEAAEELIRAAEEALEEAKRLEEELKK
B7: usp_38_diff_out_18_14_353 (protein)
chain: SEELREQLLSNLKTLKEEVRENRERTKRIVARLRDDPESARSLLESRIQAFKGVIKFAEELEKEAKEEGDEELLAAAKELKKEAEEALKELEALLAELDA
B8: usp_38_diff_out_18_14_354 (protein)
chain: SEELREQTLSNLETLTADVEANTARLRRVVAALKDDPASARALLETRAQAMEGVIEYAERLEREAEEEGDEELLEAARRLRATAEAALAEIQALLAELDA
B9: usp_38_diff_out_18_14_356 (protein)
chain: SEEEREATRLFIEARLAAAELVNADADKIIAYEKKHKNRSADTIEMMRGGLAAMAAELEEDLKLAKELGDEELAARLAAAQAELKARAAEFDALLAEKKA
B10: usp_38_diff_out_18_14_357 (protein)
chain: SEAELEAQREYLEAFLEAAEIVNEEAERIIEREREKRILSADRLALMLGGLRALAEEAEEKLREARELGFEELAERLEEALERLEENAERFEALLAERRA
B11: usp_38_diff_out_18_159_358 (protein)
chain: DAELLHQLNLELLKAHLKSWAENAEKKAKKTKTEVAKKVAELAKKALELFEKDPNSKEALKEILELAKEALELIKSDPSFNDRDKTSAAGLVVLAQEVLA
B12: usp_38_diff_out_18_159_359 (protein)
chain: DEELLAELDKEILRDYSTSLAEEAKEKAKKAKDPEVKKLWAEVAKTAKYAAENLDNPEALAQAAKELTALTEELKKKGALNDREELQLQGLITLLNRVAA
B13: usp_38_diff_out_18_28_360 (protein)
chain: MEERREELEKRLKELKAELDKLITEATAAITEALEAHPDDEEVWALVDKLWDALGKAAAAINEARELLREGGDLEEVEKLLKEAEKHLKKAKELLAELKA
B14: usp_38_diff_out_18_28_361 (protein)
chain: MEEERRELEEELRRLEEELERLITEATEAITRALTAHPDDEEVWKLVDELWDALGKAAAAINEARELLREGGPLEEVKAKLDEARKYLKEAKKLLEELKK
B15: usp_38_diff_out_18_28_362 (protein)
chain: AAAERARLEARLRALGARLDALITDATAAVTAALTAHPDDAAVWALVDALWDALGKAAAAVNEARELLRAGGPAEEVERALEAAEAALAEAQALLAQLRA
B16: usp_38_diff_out_18_28_363 (protein)
chain: EEERRRRLEAELEALRARLDALITEATAAITEALTAHPDDEEVWRLVDELLDALGRAAAALEEARRLLREGGPLEEVERLLREAERELERAERLLEELKA
B17: usp_38_diff_out_18_28_364 (protein)
chain: SAAERAALEAELKALTAELDALIDEATEVATEKLTEHPDDEEVWELVDKLFDALGAAAAALNKARELLREGGPLEEVKKQLAKAKEALAEAKKLLEELKK
B18: usp_38_diff_out_18_28_365 (protein)
chain: SEEERRELERRLEELTRRLDELIDEATEAATEALTAHPDDEEVWELVDRLFDALGAAAAALNRARELLREGGPLEEVEEELEEAERHLREAERLLEELRE
B19: usp_38_diff_out_18_28_366 (protein)
chain: SMEEREKLEKELEELKKELDALIDEATALATEALTAHPDDEEVWALVDELFDSLGKAAAHLNRARELLREGGPLEEVEKELKEAKEHLEKAKELLAKLKA
B20: usp_38_diff_out_18_28_367 (protein)
chain: SAAARAAAEARLAALTAELDELIDEATAEATAALTAHPDDAAVWALVDALFDALGAAAAALNRARELLREGGPLEEVEAALAQAEAELARARELLAQLRA
B21: usp_38_diff_out_18_28_368 (protein)
chain: SEEERRELERRLEELTKRLDELIDEATAESTRALTAHPDDEAVWALVDALFDALGAAAAALNRARELLREGGPLEEVQKELDRAEAALKEAEALLAELKA
B22: usp_38_diff_out_18_28_369 (protein)
chain: SAAERAALEAELAALTARLDALIDEATAEATRRLTEHPDDEEVWELVDELFDALGAAAAALREARELLREGGPLAEVQAALDRARAALARAEALLAELKA
B23: usp_38_diff_out_18_28_370 (protein)
chain: SEEERERLEERLAALKAELDALIDRATAAATAALEAHPDDAEVWALIDALFDALGAAAAALNEARRLLREGGDLEEVERLLEQAEAHLAQARALLAQLEA
B24: usp_38_diff_out_18_28_371 (protein)
chain: SAAERAALEARLAALEAELDALIDELVELAKEVYEEHADDEEKLALLDAAWDALGRAAGLLRRARELLREGGDPAEVAALLDAAEAALAEAKALLAELKK
B25: usp_38_diff_out_18_28_372 (protein)
chain: SAAERAALEARLAALEAELNALIDEFVELAERVYEERADDEEALALLDRAWDALGAAAAALNRARELLREGGPAAEVQAQLDAAEAALAEAKALLAELKA
B26: usp_38_diff_out_18_28_373 (protein)
chain: SEEEREELKKRLEELEKRLDELIDRYVELANRVYEEHPDDEEKLRLLDEAADALGEAAYHLREARRLLREGGPPEEVKKELEKAEEALKKAEELLKELEE
B27: usp_38_diff_out_18_28_374 (protein)
chain: SEEEREELERRLRELEERLDELIDEYVELAERVYLEHPDDAEKLALLDAAADALGAAAYHLREARRLLREGGDPEEVERELEKAEEALEEAERLLEELKA
B28: usp_38_diff_out_18_28_375 (protein)
chain: SAATRAALEAELAALEARLDALIDEYVALANRVYEEHPDDAEALALLDAAADALGAAAAALAEARRLLRAGGDPAEVRARLAEARAALAEAEALLAQLKA
B29: usp_38_diff_out_18_28_376 (protein)
chain: SAAERARLEAELAALRAELDALIDEATATATEALEAHPDSEEVWALIDALFDALGAAAAALEEARRLLRAGGPLAEVQALLDRAREHLRRARELLAELKA
B30: usp_38_diff_out_18_28_377 (protein)
chain: MEEERERLERELEELRERLDELIDEATEASLKKLEEEPDSEEVWELIDRLFDALGAAAAALREARELLKAGGPLEEVQRLLEEARRHLEEAERLLEELKE
B31: usp_38_diff_out_18_28_378 (protein)
chain: AAAERAALEAELAALRAELDALIDEATEAATRALEAHPDDEEVWALVDELFDTLGAAAAALNEARRLLKEGGDLAEVKAALAAARDALARARELLAELKA
B32: usp_38_diff_out_18_28_379 (protein)
chain: EEARREELERRLEELRRRLDELIDEATEAATEALTAHPDDEEVWELVDELFDTLGRAAAALERARRLLREGGPLEEVERALEEAERHLEEAEELLEELEE

Target: T1, USP38, Q8NB14
Assay: median log2 fold change of GCK-ALFA target abundance (FLAG IP / Myc IP barcode read proportion) (log2 ratio); each designed protein is fused to an ALFA-tag nanobody in HEK293 cells to bring the named protein to FLAG-tagged glucokinase (GCK); Myc marks an untargeted standard; higher = target protein stabilised (more abundant)
Details: target protein: 3xFLAG-MCP-GCK-ALFA reporter; HEK293 landing pad (RPLP)
In short: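 Sequencing of reverse-transcribed, amplified circular RNA barcodes from anti-FLAG and anti-Myc immunoprecipitates provided the readout for an ALFA-nanobody-fused binder library recombined into HEK293 landing-pad cells. Those cells were induced with 2 μg mL^−1 doxycycline, transfected with a plasmid expressing a FLAG-tagged target and a Myc-tagged standard, and lysed after 48 h. Target abundance is the per-binder median log2 ratio of FLAG to Myc barcode read proportions. Only barcodes at a proportion of ≥10^−7 in both replicates and binders with ≥3 barcodes per replicate were kept, with a 10^−6 pseudocount added before the two replicates were pooled.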

Binder	median log2 fold change
B1	0.152
B2	-0.156
B3	-0.113
B4	-0.185
B5	-0.345
B6	-0.239
B7	-0.0535
B8	-0.0379
B9	-0.0299
B10	-0.477
B11	0.093
B12	0.289
B13	0.282
B14	0.017
B15	-0.0207
B16	-0.0876

Binder	median log2 fold change
B17	0.391
B18	0.239
B19	-0.062
B20	0.0424
B21	0.199
B22	0.292
B23	0.0316
B24	-0.371
B25	-0.142
B26	0.0573
B27	-0.302
B28	-0.238
B29	-0.0614
B30	-0.388
B31	-0.0434
B32	-0.355
